This is a sample that favours compounds with a hit; in the whole collection about 2.8% have one here.
DAGLB inh – diacylglycerol lipase beta (human) inhibition; 0.059% of 340,000 active; inhibition, % at 5.17 µM; Q8NCG7; HEK293T DAGLB membrane lysate, EnzChek fluorogenic substrate; in the data active = inhibition above about 34%
pPAFAH inh – pPAFAH (human) enzyme inhibition; inhibition, % at 3.39 µM; recombinant pPAFAH, FP-rhodamine probe fluorescence polarization; 1.5% of 330,000 active; Q13093;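 active = inhibition above the mean inhibition across the screen plus 3 SD, cut at about 25% in these data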;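 also: inhibitors block binding of the rhodamine activity-based probe so polarization drops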
HTRA1 inhibitor – inhibitors of human serine peptidase HTRA1; recombinant HTRA1, FP-rhodamine activity-based probe, fluorescence polarization; inhibition, % at 5.96 µM; 0.5% of 340,000 active; AID 504803; in the data active = inhibition above about 36%
PAFAH1B3 FP inh – PAFAH1B3 (human) inhibition; inhibition, % at 3.39 µM; Q15102; 0.28% of 340,000 active; recombinant PAFAH1B3, FP-rhodamine probe, fluorescence polarization; AID 492972;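 active = inhibition above the screen-wide average of all tested compounds plus 3 SD, cut at about 25% in these data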
Target sequence (Q15102 whole entry, looked up): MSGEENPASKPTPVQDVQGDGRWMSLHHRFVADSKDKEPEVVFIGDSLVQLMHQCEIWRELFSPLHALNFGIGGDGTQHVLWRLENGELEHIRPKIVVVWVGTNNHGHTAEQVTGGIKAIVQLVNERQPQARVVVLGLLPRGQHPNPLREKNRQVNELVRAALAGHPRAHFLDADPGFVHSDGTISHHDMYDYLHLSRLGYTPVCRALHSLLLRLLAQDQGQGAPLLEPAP
PAFAH2 FP inh – inhibitors of human PAFAH2. inhibition, % at 3.39 µM. 0.99% of 340,000 active. recombinant PAFAH2, FP-rhodamine activity probe, fluorescence polarization;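 active = inhibition above the mean over all tested compounds plus 3 SD, cut at about 30% in these data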;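 also: inhibitors block probe labeling of enzyme so polarization drops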
PAFAH1B2 inh – PAFAH1B2 (human) inhibition | 1.2% of 340,000 active | AID 492953 | recombinant PAFAH1B2, FP-rhodamine activity probe, fluorescence polarization | inhibition, % at 3.39 µM | P68402;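 active = inhibition above the mean of all tested compounds plus 3 SD, cut at about 24% in these data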
Target sequence (P68402 whole entry, looked up): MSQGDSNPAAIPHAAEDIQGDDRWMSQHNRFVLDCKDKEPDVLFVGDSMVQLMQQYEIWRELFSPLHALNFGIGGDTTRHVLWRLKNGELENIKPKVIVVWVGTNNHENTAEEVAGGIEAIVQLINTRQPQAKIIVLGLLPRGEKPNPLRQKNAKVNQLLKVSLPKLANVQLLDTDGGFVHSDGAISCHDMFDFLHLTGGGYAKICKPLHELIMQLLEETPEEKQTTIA
Numbers stand for hits; - = inactive; . = no result shown.

SMILES | DAGLB inh | pPAFAH inh | HTRA1 inhibitor | PAFAH1B3 FP inh | PAFAH2 FP inh | PAFAH1B2 inh
CN(C)S(=O)(=O)c1ccc(C(=O)OCC(=O)Nc2ccc3c(c2)OCO3)cc1 | - | - | - | - | - | -
O=C(c1ccc(=O)oc1)N1CCCc2ccccc21 | - | 25 | - | - | 40 | -
S=C(NCCc1ccccc1)NC1CCCCCC1 | - | - | - | - | - | -
C/C(=N/NC(=O)CN1CCN(S(=O)(=O)c2ccc(Br)cc2)CC1)c1ccco1 | - | - | - | - | - | 27
N#Cc1c(N)nc2c3c(sc(=N)c2c1N)NC(=O)CC3c1ccccc1 (stereo not drawn) | - | 28.4 | - | - | - | -
O=C(O)c1ccc(-n2cccc2/C=C2/NC(=O)N(c3ccccc3)C2=O)cc1 | - | 28.7 | - | - | - | -
CS(=O)(=O)N(CC(=O)N1CCN(c2ccccc2)CC1)Cc1ccc(Cl)cc1 | - | - | - | - | - | 25
Cc1ccc(S(=O)(=O)NCC2(c3ccccc3)CCOCC2)cc1 | - | - | - | - | - | 26
CC(C)(C)c1ccc(OCCC(=O)OCC(=O)NCc2ccccc2)cc1 | - | 25.8 | - | - | - | -
COC(=O)c1cc(NCc2c(F)cccc2Cl)ccc1N1CCOCC1 | - | 29.8 | - | - | - | -
Cc1cc(C)c(NC(=O)COC(=O)C2=COCCO2)c(C)c1 | - | . | - | . | . | .
CC(C)(C)C1CCC(=NNC(=O)C(=O)NCc2ccco2)CC1 (stereo not drawn) | - | - | - | - | - | -
O=C(CCCC(=O)c1ccc(O)cc1)c1ccc(O)cc1 | - | - | - | - | - | -
CCCCn1c(N)c(N(Cc2ccccc2OC)C(=O)c2cc(CC)c(C)s2)c(=O)[nH]c1=O | - | - | - | - | - | -
O=C(Nc1ccc(O)c(C(=O)O)c1)Oc1ccccc1 | - | - | - | - | - | -
Cc1cc(C)c(C#N)c(SCCS(=O)(=O)c2ccc(Cl)cc2)n1 | - | - | - | - | - | 29
COc1ccc(NS(=O)(=O)c2ccc(N3C(=O)CCC3=O)cc2)cc1 | - | - | - | - | - | -
Cc1ccc(S(=O)(=O)N2CCOCC2)cc1NC(=O)CN1C(=O)NC(C)(c2ccc(Cl)cc2Cl)C1=O (stereo not drawn) | - | - | - | - | - | -
Cc1ccc(S(=O)(=O)N(CC(=O)NCC2CCCO2)Cc2ccc(F)cc2)cc1 (stereo not drawn) | - | - | - | - | - | -
O=C(O)c1ccc(Cl)c(S(=O)(=O)Nc2ccc(OCc3ccccc3)cc2)c1 | - | - | - | - | - | 26
CC(C)(C)c1ccc(C(=O)CC(Sc2ccc(Cl)cc2)C(=O)O)cc1 (stereo not drawn) | - | - | - | - | 40 | 83
COc1ccc(OC)c2c1cc(C(=O)N[C@H](C(=O)N1CCC(C(=O)O)CC1)C(C)C)n2C | - | . | - | - | - | -
O=C(COc1ccc(S(=O)(=O)Nc2ccccc2)cc1)N1CCOCC1 | - | 27.3 | - | - | - | -
O=C1NC[C@@H](c2ccccc2)OC(=O)[C@@H](Cc2ccc(F)cc2)C/C=C\C[C@@H]1CC(=O)N(CCO)Cc1ccccc1 | - | 26 | - | - | - | 64
O=C(COc1ccccc1[N+](=O)[O-])OC1CCS(=O)(=O)C1 (stereo not drawn) | - | - | - | - | - | -
SMILES | DAGLB inh | pPAFAH inh | HTRA1 inhibitor | PAFAH1B3 FP inh | PAFAH2 FP inh | PAFAH1B2 inh
CCCCNc1c(-c2ccc(OC)c(SC3CCCCC3)c2)nc2cnccn12 | - | 33 | - | - | - | -
O=c1cc(-c2ccc(O)cc2)oc2c([C@@H]3O[C@H](CO)[C@@H](O)[C@H](O)[C@H]3O)c(O)c([C@@H]3O[C@H](CO)[C@@H](O)[C@H](O)[C@H]3O)c(O)c12 | - | - | - | - | - | -
CC(=O)Nc1ccc(NC(=O)COC(=O)c2ccc(Cl)nc2)cc1 | - | . | - | - | - | -
Clc1ccccc1/C=C/c1ccnc2ccccc12 | - | 31 | - | - | - | -
COc1ccccc1N1CCN(C(=O)c2cccc(S(=O)(=O)Nc3ccccc3F)c2)CC1 | - | - | - | - | - | -
O=C(COC(=O)CCc1nc2ccccc2c(=O)[nH]1)Nc1c(Cl)cccc1C(F)(F)F | - | - | - | - | - | -
Cc1ccc(N2C(=O)CN(Cc3ccccc3)C2=S)cc1C | - | - | - | - | - | -
Cc1ccccc1-c1nc2cc(NC(=O)C3CC3)ccc2o1 | - | - | - | - | - | -
O=C(O)c1ccc2c(c1)S(=O)(=O)c1cc(N3CCN(c4cnccn4)CC3)ccc1C2=O | - | . | - | . | . | .
COc1ccccc1NS(=O)(=O)c1ccc(O)c(C(=O)OCC(=O)Nc2ccccc2F)c1 | - | - | - | - | 34 | -
O=C(NC1CCCCC1)C(c1ccccn1)N(C(=O)c1csnn1)C1CCCCC1 (stereo not drawn) | - | - | - | - | - | -
Cc1ccc(OCCC(=O)OCC(=O)NC(=O)NCc2ccccc2)cc1 | - | - | - | - | - | -
O=C(CN1C(=O)C2CCCCC2C1=O)OCC(=O)c1ccc(Cl)s1 (stereo not drawn) | - | 26 | - | - | 40 | -
CCCCNc1c(-c2cccc(-c3ccc(OC)cc3)c2)nc2ccc(C)cn12 | - | 25.4 | - | - | - | -
CC(C)(C)NC(=O)C(=O)NNC(=O)COc1ccc(Br)cc1 | - | - | - | - | - | 31
C[C@@H]1O[C@@H](OC2C(O)C(OCCc3ccc(O)c(O)c3)OC(CO)C2OC(=O)/C=C/c2ccc(O)c(O)c2)[C@H](O)[C@H](O)[C@H]1O (stereo partly drawn) | . | 46 | . | . | . | .
CC(C)(C)c1ccc(OCC(=O)NCc2ccco2)c(Br)c1 | - | 28 | - | - | - | -
CC(Sc1ccc(Cl)cc1)C(=O)Nc1ccc(S(=O)(=O)N2CCOCC2)cc1 (stereo not drawn) | - | - | - | - | - | 31
O=C(COC(=O)CCc1ccc(S(=O)(=O)N2CCOCC2)cc1)NC(=O)NC1CCCCC1 | - | - | - | - | - | -
CCOc1ccc(OCCC(=O)OCC(=O)NNC(=O)c2ccccc2)cc1 | - | 27.8 | - | - | - | -
C=CCOc1ccc(/C=N/NC(=O)c2c(C)nc3ccc(Cl)cn23)cc1 | - | - | - | - | - | -
O=C(CN1CCN(S(=O)(=O)c2ccc(Br)cc2)CC1)N/N=C/c1ccco1 | - | - | - | - | - | 30
O=C(O)c1cccc(NS(=O)(=O)c2ccc3c(c2)C(=O)c2ccccc2C3=O)c1 | - | - | - | - | - | -
COc1cccc(NC(=O)COC(=O)CCC2CCCC2)c1 | - | 27.7 | - | - | - | -
CC(C)CSc1nc2c(=O)[nH][nH]c(=O)c2n1Cc1ccccc1 | - | 30 | - | - | - | -
